In the library only some 6.9% were active in any assay of this set; here they are far more common.
HCV NS3h FP – hepatitis C NS3 helicase inhibition, primary screen; NS3h Cy5-dT15 DNA binding, fluorescence polarization; inhibition, % at 100 µM; 1.6% of 16,000 active; AID 687043;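 active = inhibition above the average over every tested compound plus 3 SD, cut at about 40% in these data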
Cy5 interf NS3h – Cy5 fluorescence interference, HCV helicase counter-screen; 6% of 16,000 active; Cy5-dT15 DNA with NS3h; actives lie on both sides; signal over control mean, under 1 quenches; fluorescence interference ratio at 100 µM; AID 720488;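 active = compound fluorescence over control fluorescence at most 0.8, a quencher, or at least a set upper limit, an enhancer; inactive = ratio between 0.8 and the set upper limit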
Hits are given with their value; i = inactive.

SMILES	HCV NS3h FP	Cy5 interf NS3h
COc1cc(C=Nc2ccc(S(N)(=O)=O)cc2)ccc1O	i	i
Cc1cc(C)nc(NS(=O)(=O)c2ccc(N/C=C\C(=O)c3ccc4ccccc4c3)cc2)n1	i	i
CSc1nc(-c2ccccc2)nc2[nH]ccc(=O)c12	i	0.69
COc1cccc(CN2CCN(Cc3cccc(OC)c3OC)CC2)c1	i	i
COc1ccc(CCN2C(=O)/C(=C/c3c(NCCCn4ccnc4)nc4c(C)cccn4c3=O)SC2=S)cc1OC	i	i
O=C(CC1c2ccccc2Oc2ccccc21)NCCOc1ccccc1	i	0.67
O=C(Cc1ccc(Cl)cc1)NCCN1CCOCC1	i	i
O=C(COc1ccccc1)Nc1ccncc1	i	i
O=C(C1=C(O)C(=O)N(c2ncc(S(=O)(=O)c3ccc([N+](=O)[O-])cc3)s2)C1c1ccc(F)cc1)c1ccco1 (stereo not given)	i	0.79
Cc1ccc(C(=O)/C=C2\C(=O)Nc3ccccc32)cc1	i	i
C/C(CN1C(=O)c2ccccc2C1=O)=N/NC(=O)c1cccc(Cl)c1	i	i
CCc1ccc(C(=O)O/N=C(/N)c2ccccn2)cc1	i	i
C=CCNC(=O)c1ccc(-c2ccc([N+](=O)[O-])cc2)o1	i	i
COc1ccc(C2C(=C(O)c3ccc(C)cc3)C(=O)C(=O)N2CCCn2ccnc2)cc1 (stereo not given)	i	i
COc1ccccc1CC(=O)Nc1ccc(F)cc1	i	i
O=C(NC(=S)Nc1cccc(NC(=O)c2ccco2)c1)c1ccco1	42	i
O=C(NCC1CCCO1)C(=O)Nc1ccccc1F (stereo not given)	i	i
COc1cccc(C(=O)Nc2ccc3oc(-c4ccc(F)cc4Cl)nc3c2)c1	i	i
CC1CC(O)N(c2ccccc2)C(=S)N1 (stereo not given)	i	0.77
O=C1c2ccccc2C(=O)C1(Nc1ccc(F)cc1)c1ccccc1	i	i
COc1cc(C=C2C(=O)NC(=S)NC2=O)ccc1OCc1ccc(Cl)cc1	i	0.68
COc1cccc(/C=C2/C(=O)ON=C2c2ccccc2)c1OC	i	i
CCc1ccccc1NC(=O)c1cc2n(n1)C(C(F)(F)F)CC(c1ccccc1)N2 (stereo not given)	i	i
O=C1Oc2ccc(Cl)cc2C1c1ccccc1 (stereo not given)	i	i
COc1c(Cl)cc(C(=O)Nc2ccc(N3CCOCC3)cc2)cc1Cl	i	i
SMILES	HCV NS3h FP	Cy5 interf NS3h
CCc1ccccc1N1C(=O)/C(=C/c2cc(C)n(C)c2C)C(=O)NC1=S	i	1.2
NC(=O)CN(c1cccc([N+](=O)[O-])c1)S(=O)(=O)c1ccccc1	i	i
CCc1ccc(NC(=O)C(=O)NCCc2ccc(F)cc2)cc1	i	0.69
Cc1cc(/C=C2\C(=O)NC(=O)N(c3ccc4c(c3)OCO4)C2=O)c(C)n1-c1cccnc1	i	i
COc1cccc(-n2c(O)c(C(c3ccccn3)c3c(O)n(-c4cccc(OC)c4)c(=O)[nH]c3=O)c(=O)[nH]c2=O)c1	i	i
O=C(Nc1cccnc1)c1cccc(Cl)c1Cl	i	0.72
COc1ccc(NC(=O)c2c(NC(=O)C(Cl)(Cl)Cl)sc3c2CCC3)cc1	i	0.6
COc1ccc(CC(=O)Nc2ccc(Br)cc2C(=O)O)cc1	i	i
CCOc1ccc(NC(=O)C(=O)Nc2cccc(C(F)(F)F)c2)cc1	i	i
Cc1ccc(C(=O)/C=C(/N)C(F)(F)F)cc1	i	0.73
COc1ccc(/C(N)=N\OC(=O)COc2ccccc2)cc1OC	i	i
Cc1cc([N+](=O)[O-])ccc1-c1ccc(C(=O)Nc2ccc(Cl)cc2)o1	i	i
COc1ccc(S(=O)(=O)Nc2ccc(Br)cc2C)cc1	i	i
COc1ccc(C2=NN(c3nc(-c4ccc(C)c(C)c4)cs3)C(c3ccc(OC)cc3)C2)cc1 (stereo not given)	i	i
O=C(Nc1ccc(Nc2ccccc2)cc1)c1cccc(Br)c1	i	i
Nc1ccc2c(c1)C(=O)N(c1ccccc1)C2=O	i	i
Cc1cccn2c(=O)c(/C=C3\SC(=S)N(Cc4ccccc4)C3=O)c(NCCCn3ccnc3)nc12	i	0.59
O=S(=O)(Oc1cccc2ccccc12)c1cc(Cl)ccc1Cl	i	i
O=C(COc1ccc(Cl)cc1)Nc1cccc(-c2nc3ccccc3s2)c1	i	i
O=C(/C=C\Nc1ccccc1[N+](=O)[O-])c1ccc2c(c1)OCO2	48	0.64
Cc1cccc(N(CC(O)CN(Cc2ccccc2)Cc2ccccc2)S(=O)(=O)c2ccccc2)c1 (stereo not given)	i	0.7
COc1ccc(N(CC(O)CN(Cc2ccccc2)Cc2ccccc2)S(=O)(=O)c2ccc(C)cc2)cc1 (stereo not given)	i	i
CCOC(=O)CNC(=O)c1ccc(OC)cc1	i	0.71
CCCC(C)NS(=O)(=O)c1cc(Cl)ccc1Cl (stereo not given)	i	i
O=C(Cc1ccccc1)Nc1ccc2oc(-c3ccc(Cl)cc3Cl)nc2c1	i	1.3
SMILES	HCV NS3h FP	Cy5 interf NS3h
CCN1C(=O)/C(=C\c2ccc(-c3ccc(I)cc3)o2)SC1=S	i	0.72
Cc1cc(=O)[nH]c(Nc2nc(C)c3cccc(C)c3n2)n1	i	i
O=C1OC(c2ccccc2)=N/C1=C(\Sc1nc2ccccc2o1)c1ccccc1	i	i
Cc1ccccc1C(=O)Nc1ccc([N+](=O)[O-])cn1	i	i
Cc1[nH]nc2c1C(c1cc(Br)cs1)C(C#N)=C(N)O2 (stereo not given)	i	1.24
O=C(CCN1C(=O)c2ccccc2C1=O)Nc1ccc(I)cc1	i	i
COc1cc(C=C2C(=O)NC(=O)NC2=O)ccc1OCCC(C)C	i	0.8
O=C(/C=C/c1ccc(F)cc1)Nc1ccccc1Cl	i	i
O=C1NC(=O)C(=Cc2ccc(OCc3ccc(F)cc3)cc2)C(=O)N1	i	0.7
Cc1cccc(N2C(=O)c3ccc(C(=O)O)cc3C2=O)n1	i	i
Cc1ccc(C(O)=C2C(=O)C(=O)N(CCCC(=O)O)C2c2ccc(Br)cc2)cc1 (stereo not given)	i	1.2
CC(=O)N/C(=C\c1cccc([N+](=O)[O-])c1)C(=O)NC(C)C	i	i
CC(NC(=O)c1cccc2ccccc12)C(=O)O (stereo not given)	i	i
O=C(CCN1C(=O)c2ccccc2C1=O)Nc1ccccc1C(=O)N1CCOCC1	i	i
C=CCN1C(=O)/C(=C\c2ccc(N(C)C)cc2)SC1=Nc1ccccc1	i	i
COc1ccc(C2Nc3ccccc3NC3=C2C(=O)CC(c2ccc(Cl)cc2)C3)c(OC)c1OC (stereo not given)	i	i
O=C(Oc1ccc(Br)cc1C(=S)N1CCOCC1)c1ccc(Cl)cc1	i	i
O=C(CSc1ncn(-c2ccccc2)n1)c1ccc(Br)cc1	i	i
Cc1ccc(C(=O)Oc2cccc(C3C4=C(CC(C)(C)CC4=O)NC4=C3C(=O)c3ccccc34)c2)cc1 (stereo not given)	i	i
CCOc1ccc(C(=O)Nc2ccc(NC(=O)CC)cc2)cc1Cl	i	0.73
CCOc1cc(/C=c2\sc3nc4ccccc4n3c2=O)cc(Br)c1OCc1ccc(F)cc1	i	i
CC(C)(C)NC(=O)c1nn2c(c1Br)NC(c1cccs1)CC2C(F)(F)F (stereo not given)	i	i
CCCc1c(C)c2c(OCC(=O)O)cc(OCC(=O)O)cc2oc1=O	i	0.76
